According to the supplement of paper PMC11732987, “Enantioselective OTUD7B fragment discovery through chemoproteomics screening and high-throughput optimisation” (Communications Chemistry, 2025):

Tests used:
Assay in all cases: log2 ratio of Biotin-Ahx-Ub-VS probe labelling (fragment/DMSO); higher = less target engagement (more negative = stronger competition), active = hit call of the paper (q ≤ 0.05, log2 ratio ≤ -1)
Conditions in all cases: compound concentration: 200 uM; treatment time: 3 h
USP34 = USP34 (UniProt Q70CQ2)
Procedure, shortened: (§1)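 Labelled DUBs from HEK293T lysate were NeutrAvidin-enriched, digested with LysC and trypsin, and run by diaPASEF LC-MS/MS. Before that, each 495 µg sample in Tris/CHAPS/IGEPAL buffer with protease inhibitors was treated in triplicate with fragment at 200 µM or vehicle for 3 h, then with Biotin-Ahx-Ub-VS at 0.5 µM final for 1 h. Values are average log2 ratios of fragment over vehicle by unpaired t-test, based on global-median-normalised Spectronaut label-free quantities from proteins with ≥2 unique peptides.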

USP36 = biological target: T1, USP36 (UniProt Q9P275)
T1 sequence (whole entry): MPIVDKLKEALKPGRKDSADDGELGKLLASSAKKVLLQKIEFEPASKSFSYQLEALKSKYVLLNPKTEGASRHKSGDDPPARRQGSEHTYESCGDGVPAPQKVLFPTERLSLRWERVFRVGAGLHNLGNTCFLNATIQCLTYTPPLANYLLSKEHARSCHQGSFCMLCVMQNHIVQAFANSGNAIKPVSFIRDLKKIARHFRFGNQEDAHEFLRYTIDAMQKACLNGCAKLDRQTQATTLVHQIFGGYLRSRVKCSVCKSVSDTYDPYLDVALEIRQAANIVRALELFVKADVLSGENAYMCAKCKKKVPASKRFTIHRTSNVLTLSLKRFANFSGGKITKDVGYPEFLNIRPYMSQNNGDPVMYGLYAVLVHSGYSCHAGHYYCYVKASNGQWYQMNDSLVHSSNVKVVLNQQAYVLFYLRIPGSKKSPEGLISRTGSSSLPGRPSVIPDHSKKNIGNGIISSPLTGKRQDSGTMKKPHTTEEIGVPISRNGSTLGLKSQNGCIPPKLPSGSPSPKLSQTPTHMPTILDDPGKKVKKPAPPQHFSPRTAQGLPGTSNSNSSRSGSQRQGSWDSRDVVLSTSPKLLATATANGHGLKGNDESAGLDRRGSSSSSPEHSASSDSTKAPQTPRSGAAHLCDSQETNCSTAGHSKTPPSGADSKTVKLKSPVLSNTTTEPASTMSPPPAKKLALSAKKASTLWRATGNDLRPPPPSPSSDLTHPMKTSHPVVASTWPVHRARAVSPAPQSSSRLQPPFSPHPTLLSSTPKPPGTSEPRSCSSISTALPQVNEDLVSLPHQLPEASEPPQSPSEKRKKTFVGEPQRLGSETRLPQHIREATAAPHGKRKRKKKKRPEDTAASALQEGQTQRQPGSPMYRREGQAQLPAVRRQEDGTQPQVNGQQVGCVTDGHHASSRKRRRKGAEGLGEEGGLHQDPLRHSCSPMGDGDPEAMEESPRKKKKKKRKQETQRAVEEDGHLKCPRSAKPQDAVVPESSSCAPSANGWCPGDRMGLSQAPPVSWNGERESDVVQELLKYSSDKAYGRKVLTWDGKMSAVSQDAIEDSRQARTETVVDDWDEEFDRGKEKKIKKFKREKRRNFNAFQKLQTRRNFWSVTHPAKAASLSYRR
Procedure, shortened: as §1

USP38 = biological target: T2, USP38 (UniProt Q8NB14)
T2 sequence (whole entry): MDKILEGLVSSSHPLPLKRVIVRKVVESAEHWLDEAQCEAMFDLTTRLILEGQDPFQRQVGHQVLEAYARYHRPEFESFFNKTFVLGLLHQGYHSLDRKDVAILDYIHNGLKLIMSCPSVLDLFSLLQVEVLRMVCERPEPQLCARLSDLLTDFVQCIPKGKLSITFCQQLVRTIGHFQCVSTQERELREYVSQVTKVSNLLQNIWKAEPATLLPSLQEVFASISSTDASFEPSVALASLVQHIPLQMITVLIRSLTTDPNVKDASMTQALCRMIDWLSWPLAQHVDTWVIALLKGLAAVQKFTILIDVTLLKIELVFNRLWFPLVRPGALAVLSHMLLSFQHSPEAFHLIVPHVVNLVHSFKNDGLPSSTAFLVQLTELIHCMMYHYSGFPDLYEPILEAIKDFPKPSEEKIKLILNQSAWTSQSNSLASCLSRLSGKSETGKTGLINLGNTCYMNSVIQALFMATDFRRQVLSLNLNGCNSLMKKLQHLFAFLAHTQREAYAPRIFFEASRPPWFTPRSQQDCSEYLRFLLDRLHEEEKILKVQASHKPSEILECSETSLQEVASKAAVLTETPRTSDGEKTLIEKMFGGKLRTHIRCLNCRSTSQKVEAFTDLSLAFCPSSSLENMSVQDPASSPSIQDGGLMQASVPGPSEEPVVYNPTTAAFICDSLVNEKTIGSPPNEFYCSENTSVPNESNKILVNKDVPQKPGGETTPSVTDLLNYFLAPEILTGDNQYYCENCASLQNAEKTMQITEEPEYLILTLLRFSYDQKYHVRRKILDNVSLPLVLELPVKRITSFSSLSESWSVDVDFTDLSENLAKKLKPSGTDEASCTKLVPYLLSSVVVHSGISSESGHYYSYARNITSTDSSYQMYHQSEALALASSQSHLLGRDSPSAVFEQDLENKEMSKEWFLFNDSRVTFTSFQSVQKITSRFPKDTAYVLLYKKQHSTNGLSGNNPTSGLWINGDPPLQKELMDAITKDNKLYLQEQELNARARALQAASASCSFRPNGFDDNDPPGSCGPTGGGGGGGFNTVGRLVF
Procedure, shortened: as §1

USP39 = biological target: T3, USP39 (UniProt Q53GS9)
T3 sequence (whole entry): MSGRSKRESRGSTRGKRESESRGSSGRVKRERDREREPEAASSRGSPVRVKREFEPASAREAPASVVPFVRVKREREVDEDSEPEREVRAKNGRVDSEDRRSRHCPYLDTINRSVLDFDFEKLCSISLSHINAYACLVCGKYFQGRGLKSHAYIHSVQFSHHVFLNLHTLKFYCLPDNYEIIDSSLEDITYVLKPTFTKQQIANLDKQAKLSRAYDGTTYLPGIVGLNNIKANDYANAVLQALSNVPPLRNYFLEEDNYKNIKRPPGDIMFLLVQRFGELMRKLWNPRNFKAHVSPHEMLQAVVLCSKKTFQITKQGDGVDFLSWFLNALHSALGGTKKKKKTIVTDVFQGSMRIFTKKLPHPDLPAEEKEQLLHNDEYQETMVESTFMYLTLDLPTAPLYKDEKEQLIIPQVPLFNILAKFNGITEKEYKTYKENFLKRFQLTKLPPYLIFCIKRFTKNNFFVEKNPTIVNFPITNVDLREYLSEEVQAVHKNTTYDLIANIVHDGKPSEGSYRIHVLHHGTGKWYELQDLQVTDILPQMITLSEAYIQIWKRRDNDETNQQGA
Procedure, shortened: as §1

USP4 = biological target: T4, USP4 (UniProt Q13107)
T4 sequence (whole entry): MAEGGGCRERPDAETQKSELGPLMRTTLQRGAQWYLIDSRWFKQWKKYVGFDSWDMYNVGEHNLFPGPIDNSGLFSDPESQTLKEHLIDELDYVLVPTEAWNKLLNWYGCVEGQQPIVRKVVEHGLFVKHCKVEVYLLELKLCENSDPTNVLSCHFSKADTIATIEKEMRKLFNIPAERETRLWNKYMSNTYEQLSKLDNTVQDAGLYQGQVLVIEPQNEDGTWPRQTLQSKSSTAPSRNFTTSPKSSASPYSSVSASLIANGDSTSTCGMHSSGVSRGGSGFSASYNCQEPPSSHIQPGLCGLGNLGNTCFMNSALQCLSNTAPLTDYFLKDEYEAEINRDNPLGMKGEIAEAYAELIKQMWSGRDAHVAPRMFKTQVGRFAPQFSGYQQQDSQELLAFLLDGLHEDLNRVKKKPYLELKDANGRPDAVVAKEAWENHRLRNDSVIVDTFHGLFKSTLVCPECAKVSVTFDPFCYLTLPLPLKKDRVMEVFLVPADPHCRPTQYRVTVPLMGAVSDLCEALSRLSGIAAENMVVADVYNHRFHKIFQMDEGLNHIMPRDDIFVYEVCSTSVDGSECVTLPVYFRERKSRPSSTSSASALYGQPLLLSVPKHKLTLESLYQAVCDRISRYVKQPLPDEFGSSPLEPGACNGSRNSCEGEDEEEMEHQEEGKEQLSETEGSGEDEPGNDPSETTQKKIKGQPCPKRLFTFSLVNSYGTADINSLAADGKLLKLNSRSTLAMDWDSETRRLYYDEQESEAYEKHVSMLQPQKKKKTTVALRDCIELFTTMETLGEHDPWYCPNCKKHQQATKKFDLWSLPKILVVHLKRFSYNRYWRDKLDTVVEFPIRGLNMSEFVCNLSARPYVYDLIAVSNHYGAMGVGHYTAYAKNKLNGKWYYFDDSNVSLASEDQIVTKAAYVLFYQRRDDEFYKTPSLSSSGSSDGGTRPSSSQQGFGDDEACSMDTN
Procedure, shortened: as §1

Measured: log2 ratio of Biotin-Ahx-Ub-VS probe labelling

Chain of USP34 (Q70CQ2 whole entry, the tested form may be a part): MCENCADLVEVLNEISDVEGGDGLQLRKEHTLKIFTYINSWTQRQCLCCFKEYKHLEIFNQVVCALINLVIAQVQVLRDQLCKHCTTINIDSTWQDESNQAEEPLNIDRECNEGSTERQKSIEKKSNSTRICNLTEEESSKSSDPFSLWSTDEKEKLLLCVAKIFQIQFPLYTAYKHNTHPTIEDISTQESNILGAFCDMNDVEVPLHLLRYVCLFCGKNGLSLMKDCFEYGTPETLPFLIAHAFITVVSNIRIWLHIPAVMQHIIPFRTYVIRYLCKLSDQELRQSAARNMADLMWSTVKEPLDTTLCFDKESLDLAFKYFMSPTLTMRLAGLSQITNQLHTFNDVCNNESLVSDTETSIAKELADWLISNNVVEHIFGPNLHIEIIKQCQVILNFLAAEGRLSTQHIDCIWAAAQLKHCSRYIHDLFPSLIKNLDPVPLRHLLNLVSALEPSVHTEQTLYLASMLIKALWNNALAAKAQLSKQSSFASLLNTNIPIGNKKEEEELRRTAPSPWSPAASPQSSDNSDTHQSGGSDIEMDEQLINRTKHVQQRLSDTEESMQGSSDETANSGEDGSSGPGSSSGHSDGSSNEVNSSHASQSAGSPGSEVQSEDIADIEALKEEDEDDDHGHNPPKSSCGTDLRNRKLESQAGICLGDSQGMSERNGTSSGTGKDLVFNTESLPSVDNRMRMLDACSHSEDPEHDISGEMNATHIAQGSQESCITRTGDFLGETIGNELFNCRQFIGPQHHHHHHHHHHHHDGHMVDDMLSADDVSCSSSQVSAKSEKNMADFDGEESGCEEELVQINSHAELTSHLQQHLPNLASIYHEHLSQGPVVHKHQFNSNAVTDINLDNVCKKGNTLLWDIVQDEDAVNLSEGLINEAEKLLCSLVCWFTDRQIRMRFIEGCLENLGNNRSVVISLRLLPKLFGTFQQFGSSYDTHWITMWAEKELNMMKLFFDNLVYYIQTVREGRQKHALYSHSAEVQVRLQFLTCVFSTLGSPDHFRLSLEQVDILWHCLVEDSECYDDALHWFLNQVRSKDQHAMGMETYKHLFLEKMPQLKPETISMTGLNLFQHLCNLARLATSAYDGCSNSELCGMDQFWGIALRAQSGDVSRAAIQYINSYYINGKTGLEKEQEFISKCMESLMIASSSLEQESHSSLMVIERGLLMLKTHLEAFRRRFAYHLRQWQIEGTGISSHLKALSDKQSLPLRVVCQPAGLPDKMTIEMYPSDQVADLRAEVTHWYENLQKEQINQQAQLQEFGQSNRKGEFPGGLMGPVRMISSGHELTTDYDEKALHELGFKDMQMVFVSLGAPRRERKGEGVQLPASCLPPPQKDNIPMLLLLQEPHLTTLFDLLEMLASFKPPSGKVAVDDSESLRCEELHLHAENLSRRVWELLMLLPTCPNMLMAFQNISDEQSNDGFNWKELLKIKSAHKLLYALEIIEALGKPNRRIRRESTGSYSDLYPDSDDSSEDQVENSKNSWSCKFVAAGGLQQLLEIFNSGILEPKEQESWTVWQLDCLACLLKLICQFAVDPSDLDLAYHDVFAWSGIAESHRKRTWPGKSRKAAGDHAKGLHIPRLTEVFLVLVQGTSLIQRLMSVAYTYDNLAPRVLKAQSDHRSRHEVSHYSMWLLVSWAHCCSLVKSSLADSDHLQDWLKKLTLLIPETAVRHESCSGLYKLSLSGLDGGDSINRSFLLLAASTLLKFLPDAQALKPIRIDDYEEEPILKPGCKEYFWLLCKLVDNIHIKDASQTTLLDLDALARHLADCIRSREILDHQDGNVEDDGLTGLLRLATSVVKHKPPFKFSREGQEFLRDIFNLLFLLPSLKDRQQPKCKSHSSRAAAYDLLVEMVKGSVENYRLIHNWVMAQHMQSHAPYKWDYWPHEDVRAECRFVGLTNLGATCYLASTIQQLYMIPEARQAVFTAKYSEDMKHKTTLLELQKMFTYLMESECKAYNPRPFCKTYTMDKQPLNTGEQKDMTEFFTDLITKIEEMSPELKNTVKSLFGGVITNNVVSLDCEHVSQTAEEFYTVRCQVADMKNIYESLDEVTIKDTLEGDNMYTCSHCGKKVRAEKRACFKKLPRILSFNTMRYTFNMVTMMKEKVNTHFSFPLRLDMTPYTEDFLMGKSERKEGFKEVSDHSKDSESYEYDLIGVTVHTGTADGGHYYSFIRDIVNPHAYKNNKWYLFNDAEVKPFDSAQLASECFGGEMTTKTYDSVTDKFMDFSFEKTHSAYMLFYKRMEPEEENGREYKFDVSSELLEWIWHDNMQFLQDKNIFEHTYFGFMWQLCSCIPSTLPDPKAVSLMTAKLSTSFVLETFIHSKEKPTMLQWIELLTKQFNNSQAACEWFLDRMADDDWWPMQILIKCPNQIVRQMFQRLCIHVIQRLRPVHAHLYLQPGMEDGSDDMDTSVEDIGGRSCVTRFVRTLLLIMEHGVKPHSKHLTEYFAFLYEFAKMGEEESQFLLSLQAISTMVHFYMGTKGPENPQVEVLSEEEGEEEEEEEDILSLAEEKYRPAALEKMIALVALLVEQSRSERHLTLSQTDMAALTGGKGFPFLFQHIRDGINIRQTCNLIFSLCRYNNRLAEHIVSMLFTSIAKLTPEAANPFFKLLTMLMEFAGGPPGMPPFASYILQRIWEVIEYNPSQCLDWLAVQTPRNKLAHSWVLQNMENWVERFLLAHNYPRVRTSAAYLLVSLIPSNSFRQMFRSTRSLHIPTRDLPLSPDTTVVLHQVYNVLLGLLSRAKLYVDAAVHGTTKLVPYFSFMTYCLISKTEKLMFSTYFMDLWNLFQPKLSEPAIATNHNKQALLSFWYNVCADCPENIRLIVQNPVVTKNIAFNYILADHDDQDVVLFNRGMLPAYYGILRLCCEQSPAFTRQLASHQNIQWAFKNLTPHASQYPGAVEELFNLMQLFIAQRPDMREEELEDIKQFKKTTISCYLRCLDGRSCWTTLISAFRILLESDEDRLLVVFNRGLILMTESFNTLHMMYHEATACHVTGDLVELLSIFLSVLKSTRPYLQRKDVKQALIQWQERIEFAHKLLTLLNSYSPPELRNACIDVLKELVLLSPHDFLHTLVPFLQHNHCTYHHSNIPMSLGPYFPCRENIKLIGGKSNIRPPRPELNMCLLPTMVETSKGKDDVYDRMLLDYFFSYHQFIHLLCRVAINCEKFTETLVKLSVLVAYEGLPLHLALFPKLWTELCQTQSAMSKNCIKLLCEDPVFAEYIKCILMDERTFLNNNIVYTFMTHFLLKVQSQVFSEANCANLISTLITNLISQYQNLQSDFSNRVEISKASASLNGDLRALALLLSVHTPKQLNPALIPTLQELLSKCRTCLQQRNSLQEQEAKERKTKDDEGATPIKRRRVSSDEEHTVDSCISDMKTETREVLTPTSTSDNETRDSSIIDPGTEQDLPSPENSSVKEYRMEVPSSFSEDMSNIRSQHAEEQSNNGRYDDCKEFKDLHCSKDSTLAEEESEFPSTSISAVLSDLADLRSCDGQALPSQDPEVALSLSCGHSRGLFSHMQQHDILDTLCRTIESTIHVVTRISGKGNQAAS

CCCn1nccc1NC(=O)CCl
inactive: USP34 -0.0454 | USP36 -0.015 | USP38 -0.241 | USP39 -0.211 | USP4 -0.159
